Here are results for 13 molecules from PubChem BioAssay (NCI).

Compounds without any hit were thinned out: in the full panel of roughly 83,000, 20% have a hit.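 Testing used 96-well plates and a 48-hour single-concentration exposure. Example: -40 means 40% of the starting cells died.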 A number with no mark means an inactive call. The source made the active and inactive calls. Rule for the calls: active = growth percent below 10; inactive = the rest.

Some test systems named below: SK-MEL-2 melanoma; EKVX NSCLC; SN12C renal; UO-31 renal; TK-10 renal; ACHN renal; CAKI-1 renal; A498 renal; CCRF-CEM leukemia; MOLT-4 leukemia.
What all share (experiment): NCI-60 one-dose screen, 48 h (100 = growth as untreated, 0 = no growth, -100 = all killed)
What all share (details): 10 µM unless noted

Turning to `Cc1ccc(/C=C2\CN(C(=O)OC(C)(C)C)C/C(=C\c3ccc(C)cc3)C2=O)cc1`, the growth is 83.8% in the test on SK-MEL-2 melanoma; 84.3% in the test on EKVX NSCLC; 60.7% in the test on SN12C renal; 66.9% in the test on UO-31 renal; 87% in the test with TK-10 renal; 20.3% in the test on ACHN renal. In addition, the growth in the test with CAKI-1 renal was 61%; with A498 renal it was 67.6%; in the test on CCRF-CEM leukemia, 3.02% (active); with MOLT-4 leukemia, 34.7%.
As for `COc1ccc(-c2nn(-c3ccccc3)cc2/C=C2/SC(=S)N(C)C2=O)cc1`, the growth is 108% in the test with SK-MEL-2 melanoma; 74.4% with EKVX NSCLC; 34.2% with SN12C renal; 16% in the test with UO-31 renal; 27.7% in the test with TK-10 renal; -0.446% (active) in the test on ACHN renal. Further, the growth was 38.5% in the test with CAKI-1 renal, 96.9% in the test with A498 renal, 49.6% with CCRF-CEM leukemia and 81.3% in the test on MOLT-4 leukemia.
In the case of `COc1ccc(-c2nc3c(c(-c4ccccc4)nn3-c3ccccc3)c(-c3ccc(N4CCOCC4)cc3)c2C#N)cc1`, the growth was 106% in the test with SK-MEL-2 melanoma; 100% in the test on EKVX NSCLC; 97.9% in the test on SN12C renal; 103% in the test with UO-31 renal; 110% with TK-10 renal; 104% with ACHN renal. Besides, the growth in the test on CAKI-1 renal was 93.7%; in the test on A498 renal, 98.2%; in the test with CCRF-CEM leukemia, 99.6%; with MOLT-4 leukemia, 94.4%.
With `CCOC(=O)CSc1ncnc2c1c(-c1ccccc1)c(-c1ccccc1)n2-c1ccc(C)cc1`, the growth in the test on SK-MEL-2 melanoma was 82.4%; in the test on EKVX NSCLC, 43.9%; in the test with SN12C renal, 64.3%; with UO-31 renal, 73.4%; in the test on TK-10 renal, 78.5%; in the test with ACHN renal, 90.7%. The growth in the test with CAKI-1 renal was 75.6%; in the test on A498 renal, 75.2%; in the test with CCRF-CEM leukemia, 67%; with MOLT-4 leukemia, 67.4%.
In the case of `CN(CCOc1ccc(C#N)cc1)CCOc1ccc(C#N)cc1`, the growth in the test with SK-MEL-2 melanoma is 66.9%; in the test with EKVX NSCLC, 80.3%; in the test with SN12C renal, 81.6%; in the test with UO-31 renal it was 63%; with TK-10 renal, 94.3%; in the test on ACHN renal, 83.6%. The growth is 99.7% in the test on CAKI-1 renal, 12.7% in the test with A498 renal, -84.4% (active) in the test with CCRF-CEM leukemia and 94.4% in the test on MOLT-4 leukemia.
As for `CCc1n(Cc2ccc3ccccc3c2)cc[n+]1Cc1ccc2ccccc2c1`, the growth was -55.2% (active) in the test with SK-MEL-2 melanoma; 11.9% in the test with EKVX NSCLC; 6.37% (active) in the test with SN12C renal; 80.6% in the test with UO-31 renal; -10.3% (active) in the test on TK-10 renal; 72.3% in the test on ACHN renal. Besides, the growth was 84.5% in the test on CAKI-1 renal, 21.8% in the test with A498 renal, 11.4% in the test with CCRF-CEM leukemia and 10.6% in the test with MOLT-4 leukemia.
`CCN(CC)CCSc1nc(-c2ccccc2)c(C#N)c(=O)[nH]1`: the growth in the test with SK-MEL-2 melanoma is 97%; in the test on EKVX NSCLC, 91.8%; with SN12C renal it was 116%; with UO-31 renal it was 110%; in the test on TK-10 renal, 128%; with ACHN renal it was 112%. In addition, the growth was 99.8% in the test with CAKI-1 renal, 208% in the test with A498 renal, 150% in the test on CCRF-CEM leukemia and 105% in the test on MOLT-4 leukemia.
Turning to `Fc1ccc(Nc2nc3nonc3nc2Nc2ccc(I)cc2)cc1`, the growth in the test on SK-MEL-2 melanoma is -39.7% (active); in the test with EKVX NSCLC, 3.92% (active); in the test on SN12C renal it was -5.7% (active); in the test with UO-31 renal it was -7.55% (active); with TK-10 renal it was -2.84% (active); with ACHN renal, 4.53% (active). Further, the growth in the test with CAKI-1 renal is 11.3%; in the test with A498 renal, -36.1% (active); in the test with CCRF-CEM leukemia it was 1.66% (active); in the test with MOLT-4 leukemia, -35.7% (active).
`O=C1C(Cl)=C(Nc2ccc(O)cc2)C(=O)N1Cc1ccc(Cl)cc1`: the growth in the test with SK-MEL-2 melanoma was 66.2%; with EKVX NSCLC it was 79%; with SN12C renal, 64.9%; in the test with UO-31 renal it was 52.2%; in the test with TK-10 renal, 63.2%; in the test with ACHN renal, 71.4%. For the same molecule, the growth is 74% in the test with CAKI-1 renal, 75.4% in the test with A498 renal, 4.97% (active) with CCRF-CEM leukemia and 16.9% with MOLT-4 leukemia.
For `N#Cc1nn(-c2cc(=O)[nH]c3ccc(Cl)cc23)c(N)c1C#N`, the growth with SK-MEL-2 melanoma is 116%; in the test with EKVX NSCLC it was 94%; in the test with SN12C renal, 104%; in the test with UO-31 renal, 75.8%; in the test on TK-10 renal it was 105%; in the test with ACHN renal it was 92.7%. The growth is 101% in the test on CAKI-1 renal, 116% in the test on A498 renal, -15.8% (active) in the test on CCRF-CEM leukemia and -3.91% (active) in the test with MOLT-4 leukemia.
For `C#CCOc1cccc(Nc2ncnc3ccc(NC(=O)CCl)cc23)c1`, the growth was -47.9% (active) in the test on SK-MEL-2 melanoma; -45.2% (active) in the test on EKVX NSCLC; -24.7% (active) in the test with SN12C renal; -87.8% (active) in the test on UO-31 renal; -60.8% (active) in the test with TK-10 renal; -80.8% (active) in the test with ACHN renal. Besides, the growth in the test on CAKI-1 renal is 1.72% (active); in the test with A498 renal, -2.12% (active); in the test on CCRF-CEM leukemia, -56.9% (active); in the test with MOLT-4 leukemia it was -25.1% (active).
With `CCn1cc(C(=O)N/N=C/c2cccs2)c(=O)c2cc(F)c(N3CCNC(C)C3)c(F)c21` (stereo not given), the growth in the test on SK-MEL-2 melanoma was 103%; in the test on EKVX NSCLC, 34.1%; in the test on SN12C renal, 70%; in the test with UO-31 renal, 66.8%; in the test with TK-10 renal it was 83.9%; in the test on ACHN renal, 87.2%. Also, the growth was 46.5% in the test with CAKI-1 renal, 104% with A498 renal, 67.2% in the test on CCRF-CEM leukemia and 75.1% in the test with MOLT-4 leukemia.
Regarding `Cc1c(-n2nnc(-c3nc4ccccc4s3)c2N)c(=O)n(-c2ccccc2)n1C`, the growth in the test with SK-MEL-2 melanoma was 107%; in the test with EKVX NSCLC, 101%; with SN12C renal, 108%; in the test on UO-31 renal it was 73.9%; in the test on TK-10 renal, 109%; with ACHN renal, 100%. Also, the growth in the test with CAKI-1 renal was 87%; in the test on A498 renal it was 112%; in the test with CCRF-CEM leukemia, 107%; in the test with MOLT-4 leukemia it was 98.3%.
